Residue numbers refer to the chain shown, from its start.

What all share (assay): PBM; 200 nM protein, PBS
Holding throughout (conditions): dsDNA, one strand shown

The target in assay [1] is ALX1 (Homo sapiens, UniProt Q15699 118-204, L144V).
For assay [2], the target named is ALX1 (Homo sapiens, UniProt Q15699 118-204, L144R).
Assay [3] concerns the target ALX1 (Homo sapiens, UniProt Q15699 118-204).
For a further assay, the target named is PRRX1 (Homo sapiens, UniProt P54821 80-166).
The target of assay [4] is CRX (Homo sapiens, UniProt O43186 26-111).
CRX (Homo sapiens, UniProt O43186 26-111), sequence (O43186 26-111): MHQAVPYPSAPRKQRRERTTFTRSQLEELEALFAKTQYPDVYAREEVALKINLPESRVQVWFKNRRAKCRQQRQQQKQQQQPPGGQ
For assay [5], the target named is CRX (Homo sapiens, UniProt O43186 26-111, E42D).
CRX (Homo sapiens, UniProt O43186 26-111, E42D), sequence (O43186 26-111 E42D): as the sequence (O43186 26-111) above, with E17D counted along it
Assay [6] deals with CRX (Homo sapiens, UniProt O43186 26-111, R41L).
CRX (Homo sapiens, UniProt O43186 26-111, R41L), sequence (O43186 26-111 R41L): as the sequence (O43186 26-111) above, with R16L counted along it
The target of assay [7] is ALX3 (Homo sapiens, UniProt O95076 139-225, N203Q).
ALX3 (Homo sapiens, UniProt O95076 139-225, N203Q), sequence (O95076 139-225 N203Q): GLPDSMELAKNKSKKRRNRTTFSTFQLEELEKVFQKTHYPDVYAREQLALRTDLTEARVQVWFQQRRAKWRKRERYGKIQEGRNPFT
For assay [8], the target named is ALX3 (Homo sapiens, UniProt O95076 139-225).
ALX3 (Homo sapiens, UniProt O95076 139-225), sequence (O95076 139-225): as the sequence (O95076 139-225 N203Q) above, with Q65N counted along it
The target in assay [9] is ALX3 (Homo sapiens, UniProt O95076 139-225, L168Q).
ALX3 (Homo sapiens, UniProt O95076 139-225, L168Q), sequence (O95076 139-225 L168Q): as the sequence (O95076 139-225 N203Q) above, with L30Q, Q65N counted along it
Assay [10] deals with ALX3 (Homo sapiens, UniProt O95076 139-225, L168V).
ALX3 (Homo sapiens, UniProt O95076 139-225, L168V), sequence (O95076 139-225 L168V): as the sequence (O95076 139-225 N203Q) above, with L30V, Q65N counted along it
In assay [11] the target is ALX3 (Homo sapiens, UniProt O95076 139-225, N203S).
ALX3 (Homo sapiens, UniProt O95076 139-225, N203S), sequence (O95076 139-225 N203S): as the sequence (O95076 139-225 N203Q) above, with Q65S counted along it
Assay [12] concerns the target ALX4 (Homo sapiens, UniProt Q9H161 200-286).
The target in assay [13] is T1, PAX4 (Homo sapiens, UniProt O43316 9-242).
T1 sequence: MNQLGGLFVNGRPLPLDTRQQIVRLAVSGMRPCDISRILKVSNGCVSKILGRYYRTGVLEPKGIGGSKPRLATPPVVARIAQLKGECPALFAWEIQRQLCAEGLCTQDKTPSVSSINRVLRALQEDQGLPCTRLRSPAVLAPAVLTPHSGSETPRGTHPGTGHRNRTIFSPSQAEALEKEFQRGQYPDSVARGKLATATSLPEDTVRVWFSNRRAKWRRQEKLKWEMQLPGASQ

Assay [14] has as its target ALX4 (Homo sapiens, UniProt Q9H161 200-286, Q225E).
Assay [15] has as its target T2, PAX4 (Homo sapiens, UniProt O43316 9-242, R200Q).
T2 sequence: T1 sequence with R192Q

Assay [16] deals with T3, PAX4 (Homo sapiens, UniProt O43316 9-242, F177V).
T3 sequence: T1 sequence with F169V

In assay [17] the target is T4, PAX4 (Homo sapiens, UniProt O43316 9-242, F177Y).
T4 sequence: T1 sequence with F169Y

Another assay concerns the target PROP1 (Homo sapiens, UniProt O75360 56-141).
Assay [18] concerns the target T5, PAX4 (Homo sapiens, UniProt O43316 9-242, R227W).
T5 sequence: T1 sequence with R219W

ALX4 (Homo sapiens, UniProt Q9H161 200-286), sequence (Q9H161 200-286): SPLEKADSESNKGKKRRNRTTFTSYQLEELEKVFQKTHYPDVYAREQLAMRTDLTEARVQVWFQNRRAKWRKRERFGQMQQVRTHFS
PRRX1, sequence (P54821 80-166): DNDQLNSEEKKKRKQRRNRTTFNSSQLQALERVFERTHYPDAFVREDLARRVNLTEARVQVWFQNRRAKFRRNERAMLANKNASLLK
ALX1 (Homo sapiens, UniProt Q15699 118-204), sequence (Q15699 118-204): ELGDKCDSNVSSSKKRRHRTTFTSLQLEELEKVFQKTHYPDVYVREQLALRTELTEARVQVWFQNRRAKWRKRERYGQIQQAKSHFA
ALX1 (Homo sapiens, UniProt Q15699 118-204, L144R), sequence (Q15699 118-204 L144R): as the sequence (Q15699 118-204) above, with L27R counted along it
ALX1 (Homo sapiens, UniProt Q15699 118-204, L144V), sequence (Q15699 118-204 L144V): as the sequence (Q15699 118-204) above, with L27V counted along it
ALX4 (Homo sapiens, UniProt Q9H161 200-286, Q225E), sequence (Q9H161 200-286 Q225E): as the sequence (Q9H161 200-286) above, with Q26E counted along it
PROP1, sequence (O75360 56-141): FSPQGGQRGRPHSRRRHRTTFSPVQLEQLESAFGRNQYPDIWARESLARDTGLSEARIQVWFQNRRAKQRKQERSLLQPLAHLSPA

Regarding CGGGAGAG, the binding signal with ALX1 [1] is 6.33 upbm affinity estimate (log intensity, higher = more binding, comparable within an allelic series); with ALX1 [2], 6.21 upbm affinity estimate (log intensity, higher = more binding, comparable within an allelic series); with ALX1 [3], 6.23 upbm affinity estimate (log intensity, higher = more binding, comparable within an allelic series).
On to AACAATAC, for which the binding signal with PRRX1 was 10.9 upbm affinity estimate (log intensity, higher = more binding, comparable within an allelic series).
Turning to GCCCAGAC, the binding signal is 8.35 upbm affinity estimate (log intensity, higher = more binding, comparable within an allelic series) in the assay with CRX [4]; 8.45 upbm affinity estimate (log intensity, higher = more binding, comparable within an allelic series) in the assay with CRX [5]; 8.39 upbm affinity estimate (log intensity, higher = more binding, comparable within an allelic series) with CRX [6].
Consider GACTGGCC, for which the binding signal in the assay with ALX3 [7] was 7.82 upbm affinity estimate (log intensity, higher = more binding, comparable within an allelic series); in the assay with ALX3 [8], 7.84 upbm affinity estimate (log intensity, higher = more binding, comparable within an allelic series); with ALX3 [9] it was 7.72 upbm affinity estimate (log intensity, higher = more binding, comparable within an allelic series); in the assay with ALX3 [10], 7.77 upbm affinity estimate (log intensity, higher = more binding, comparable within an allelic series); with ALX3 [11] it was 7.91 upbm affinity estimate (log intensity, higher = more binding, comparable within an allelic series).
In the case of TAAATTAA, the binding signal with ALX4 [12] is 13.9 upbm affinity estimate (log intensity, higher = more binding, comparable within an allelic series); with PAX4 [13], 12.3 upbm affinity estimate (log intensity, higher = more binding, comparable within an allelic series); in the assay with ALX4 [14] it was 13.1 upbm affinity estimate (log intensity, higher = more binding, comparable within an allelic series); in the assay with ALX1 [1] it was 11.8 upbm affinity estimate (log intensity, higher = more binding, comparable within an allelic series); with ALX3 [7] it was 8.53 upbm affinity estimate (log intensity, higher = more binding, comparable within an allelic series); with PAX4 [15], 12 upbm affinity estimate (log intensity, higher = more binding, comparable within an allelic series). The binding signal is 11.5 upbm affinity estimate (log intensity, higher = more binding, comparable within an allelic series) with ALX1 [2]; 10.6 upbm affinity estimate (log intensity, higher = more binding, comparable within an allelic series) with PAX4 [16]; 12.4 upbm affinity estimate (log intensity, higher = more binding, comparable within an allelic series) with ALX3 [8]; 11 upbm affinity estimate (log intensity, higher = more binding, comparable within an allelic series) with PAX4 [17]; 11.2 upbm affinity estimate (log intensity, higher = more binding, comparable within an allelic series) with PROP1; 10.4 upbm affinity estimate (log intensity, higher = more binding, comparable within an allelic series) with ALX3 [9]. For the same sequence, the binding signal was 9.89 upbm affinity estimate (log intensity, higher = more binding, comparable within an allelic series) with ALX3 [10]; 11 upbm affinity estimate (log intensity, higher = more binding, comparable within an allelic series) in the assay with PAX4 [18]; 12.4 upbm affinity estimate (log intensity, higher = more binding, comparable within an allelic series) with ALX1 [3]; 8.68 upbm affinity estimate (log intensity, higher = more binding, comparable within an allelic series) with ALX3 [11]; 13.4 upbm affinity estimate (log intensity, higher = more binding, comparable within an allelic series) in the assay with PRRX1.
With GACCAGGC, the binding signal with PAX4 [13] was 9.45 upbm affinity estimate (log intensity, higher = more binding, comparable within an allelic series); with PAX4 [15], 9.45 upbm affinity estimate (log intensity, higher = more binding, comparable within an allelic series); with PAX4 [16], 9.26 upbm affinity estimate (log intensity, higher = more binding, comparable within an allelic series); with PAX4 [17], 9.29 upbm affinity estimate (log intensity, higher = more binding, comparable within an allelic series); in the assay with PAX4 [18], 9.37 upbm affinity estimate (log intensity, higher = more binding, comparable within an allelic series).
Regarding TATTAATA, the binding signal with ALX3 [7] was 8.75 upbm affinity estimate (log intensity, higher = more binding, comparable within an allelic series); in the assay with PAX4 [15], 11.9 upbm affinity estimate (log intensity, higher = more binding, comparable within an allelic series); with PAX4 [17] it was 11.1 upbm affinity estimate (log intensity, higher = more binding, comparable within an allelic series); in the assay with ALX3 [10], 9.77 upbm affinity estimate (log intensity, higher = more binding, comparable within an allelic series); with PAX4 [18] it was 11.2 upbm affinity estimate (log intensity, higher = more binding, comparable within an allelic series); in the assay with ALX3 [11], 8.79 upbm affinity estimate (log intensity, higher = more binding, comparable within an allelic series).
With ACATTAAT, the binding signal in the assay with PAX4 [16] is 10.5 upbm affinity estimate (log intensity, higher = more binding, comparable within an allelic series).
In the case of CCCCCTCG, the binding signal with ALX4 [12] is 8.09 upbm affinity estimate (log intensity, higher = more binding, comparable within an allelic series); with ALX4 [14], 7.97 upbm affinity estimate (log intensity, higher = more binding, comparable within an allelic series).
Consider ATTAATCG, for which the binding signal is 12.2 upbm affinity estimate (log intensity, higher = more binding, comparable within an allelic series) in the assay with PAX4 [13]; 12 upbm affinity estimate (log intensity, higher = more binding, comparable within an allelic series) with PAX4 [15]; 10.5 upbm affinity estimate (log intensity, higher = more binding, comparable within an allelic series) with PAX4 [16]; 11.1 upbm affinity estimate (log intensity, higher = more binding, comparable within an allelic series) in the assay with PAX4 [17]; 10.7 upbm affinity estimate (log intensity, higher = more binding, comparable within an allelic series) with PAX4 [18].
In the case of GGAGCTCC, the binding signal with ALX4 [12] was 7.72 upbm affinity estimate (log intensity, higher = more binding, comparable within an allelic series); with ALX4 [14], 7.79 upbm affinity estimate (log intensity, higher = more binding, comparable within an allelic series); with ALX3 [7], 7.68 upbm affinity estimate (log intensity, higher = more binding, comparable within an allelic series); with ALX3 [8], 7.41 upbm affinity estimate (log intensity, higher = more binding, comparable within an allelic series); in the assay with ALX3 [9], 7.7 upbm affinity estimate (log intensity, higher = more binding, comparable within an allelic series); with ALX3 [10], 7.63 upbm affinity estimate (log intensity, higher = more binding, comparable within an allelic series). Further, in the assay with ALX3 [11], the binding signal is 7.63 upbm affinity estimate (log intensity, higher = more binding, comparable within an allelic series).
CCTCATTA: the binding signal in the assay with PRRX1 is 13.2 upbm affinity estimate (log intensity, higher = more binding, comparable within an allelic series).
On the same count and under the same terms, for AGTCATTA the value was 12.7 upbm affinity estimate (log intensity, higher = more binding, comparable within an allelic series).
For the sequence ACTAATGG, the binding signal with PROP1 was 9.71 upbm affinity estimate (log intensity, higher = more binding, comparable within an allelic series).
On to GCGCAGCC, for which the binding signal was 6.42 upbm affinity estimate (log intensity, higher = more binding, comparable within an allelic series) with ALX1 [1]; 6.45 upbm affinity estimate (log intensity, higher = more binding, comparable within an allelic series) with ALX1 [2]; 6.41 upbm affinity estimate (log intensity, higher = more binding, comparable within an allelic series) in the assay with ALX1 [3].
Regarding ATCGATTA, the binding signal with PAX4 [17] is 11 upbm affinity estimate (log intensity, higher = more binding, comparable within an allelic series).
As for ATTATTAA, the binding signal is 8.56 upbm affinity estimate (log intensity, higher = more binding, comparable within an allelic series) in the assay with ALX3 [7] and 13.2 upbm affinity estimate (log intensity, higher = more binding, comparable within an allelic series) in the assay with PRRX1.

The values are drawn from article PMC11006913.
